The source of these data is PubChem BioAssay (NCATS).

Records with an inconclusive call do not appear. A call without a number means that no potency is given here. Activity calls are given as the source filed them. Calls follow the shape of the dose curve; as a rule, active = well fitted inhibition curve with a large enough effect; inconclusive = small, poorly fitted or top-dose-only effect; inactive = flat fitted curve, though single readings scatter.

Chain of Calcium and integrin-binding protein 1 (Homo sapiens) (Q99828 whole entry, looked up): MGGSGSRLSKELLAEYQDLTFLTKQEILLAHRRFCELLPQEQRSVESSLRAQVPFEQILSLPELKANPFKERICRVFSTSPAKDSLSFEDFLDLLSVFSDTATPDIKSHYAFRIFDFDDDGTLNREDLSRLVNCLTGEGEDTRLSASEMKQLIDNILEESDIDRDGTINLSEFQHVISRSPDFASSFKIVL

The assay has as its target Calcium and integrin-binding protein 1 (Homo sapiens) (UniProt Q99828). As to the kind of experiment: Primary qHTS for Identification of Calcium Integrin Binding Protein 1 (CIB1) Competitor (AID 1508620).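 Also: GST tagged CIB1 binding a fluorescein labelled alphaIIb integrin peptide tracer; top concentration of the series differs between compounds.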 The settings on record: CIB1-GST / FITC-alphaIIb peptide fluorescence polarization; series mostly up to 57.7 µM. The essentials: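 Fluorescence polarization competition: CIB1-GST (1 uM final) preincubated with compound 15 min at room temperature, then FITC-labeled alphaIIb peptide (100 nM final) added for another 15 min. Polarization read at Ex 480/Em 540.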
For the compound `Cc1nn(C)c(COc2ccc(N3CCN(S(=O)(=O)N(C)C)CC3)cc2)c1-c1cccc2c(CCCOc3cccc4ccccc34)c(C(=O)O)n(CCN3CCOCC3)c12`, the Potency entry was “inactive”.

As to `CCCC(N[C@@H](C)C(=O)N1[C@H](C(=O)O)C[C@@H]2CCCC[C@@H]21)C(=O)OCC` (some centres not stated), the Potency entry is “inactive”. With `OCc1ccccc1O[C@@H]1O[C@H](CO)[C@@H](O)[C@H](O)[C@H]1O`, the Potency entry was “inactive”. The result for `CCN(c1cc(C#CCN2CCOCC2)cc(C(=O)NCc2c(C)cc(C)[nH]c2=O)c1C)C1CCC(N(C)CCOC)CC1` (configuration not stated) reads “inactive”.

Turning to `COC12CC3C(C(C)C1=CC(=O)O2)C(O)C(OC(C)=O)C1C(C)(C)C(OC(C)=O)CCC31C` (configuration not stated), the Potency entry was “inactive”. Under `CCCOc1ccn2c(C(C)=O)cc(-c3ccccc3S(C)(=O)=O)c2c1` stands “inactive”; under `C[C@H]1[C@H](C)CC[C@]2(C(=O)O)CC[C@]3(C(=O)O)C(=CCC4[C@@]5(C)CC[C@H](O[C@@H]6O[C@H](C)[C@@H](O)[C@H](O)[C@H]6O)C(C)(C)C5CC[C@]43C)[C@H]12` (some centres not stated), “inactive”. As to `N#CCc1ccc(O)cc1O[C@@H]1O[C@H](CO)[C@@H](O)[C@H](O)[C@H]1O`, the Potency entry was “inactive”. The result for `C=C1CC2C3(C)C(OC(C)=O)CC(=O)OC(C)(C)C3C(O)C(OC(C)=O)C2(C)C2C(=O)OC(C)C(=O)C12C` (configuration not stated) reads “inactive”; that for `NCCOCCOCCNC(=O)Cc1ccc(Nc2nc(NCc3ccc(F)cc3)nc(NCC3CCCCC3)n2)cc1`, “inactive”. As to `CCC(=O)NS(=O)(=O)c1ccc(-c2c(-c3ccccc3)noc2C)cc1`, the Potency result was “inactive”. The result for `CCNC(=O)[C@H]1O[C@H](n2cnc3c(NCC(c4ccccc4)c4ccccc4)nc(C(=O)NCCNC(=O)NC4CCN(c5ccccn5)CC4)nc32)[C@H](O)[C@@H]1O` reads “inactive”.
